From PubChem BioAssay
Results filed as inconclusive are left out. Calls of active or inactive are those of the source.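 Rule for the calls, unless noted: active = percent response above a set limit, the screen-wide mean plus 3 SD (cut at about 130% in these data); inactive = the rest.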

Key:
[1] = rapamycin-like changes in RPL19A-GFP expression – cell-based, S. cerevisiae, multiplex flow cytometry, primary screen (AID 1862; in the data active = percent of DMSO control GFP below about 86%;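 note: lower values mimic rapamycin by blocking the RPL19A rise seen in DMSO cells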); details: S. cerevisiae RPL19A-GFP strain, flow cytometry fluorescence, 3 h; at 10 µM; stronger effect = lower value
[2] = TOR pathway GLN3 branch reporter MEP2-GFP changes – S. cerevisiae, multiplex flow cytometry, primary screen (AID 1867;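 active = GFP response, as percent of the DMSO control, above the screen-wide mean plus 3 SD, about 139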;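 note: median GFP channel fluorescence of barcode-gated MEP2-GFP cells measured by flow cytometry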); details: S. cerevisiae MEP2-GFP strain, 3 h, at 10 µM, stronger effect = higher value, 100% means same as DMSO wells
[3] = TOR pathway RTG branch CIT2 reporter changes – S. cerevisiae, GFP fusion, multiplex flow cytometry, primary screen (AID 1870);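 note: barcoded CIT2-GFP strain pooled with four other GFP strains with rapamycin as positive control; median GFP fluorescence per well over plate mean of DMSO wells so 100% = DMSO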; details: S. cerevisiae CIT2-GFP expression, 3 h, at 10 µM, stronger effect = higher value
[4] = TOR pathway LAP4-GFP level changes – S. cerevisiae, multiplex flow cytometry, primary screen (AID 1873;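 active = GFP signal, as percent of the solvent control, above the screen mean plus 3 SD, about 149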); details: S. cerevisiae LAP4-GFP expression, 3 h, at 10 µM, stronger effect = higher value
[5] = yeast AGP1-GFP level changes, GLN3 branch – cell-based, multiplex flow cytometry, S. cerevisiae, primary screen (AID 1887;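 active = GFP signal above the screen-wide mean plus 3 SD, that is over about 124.5% of the solvent control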;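 note: AGP1-GFP fusion strain of S. cerevisiae within a five-strain barcoded multiplex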); details: 3 h, at 10 µM, stronger effect = higher value
[6] = reduced mouse 2C T cell binding to pMHC/ICAM-1 vesicles – MLPCN validation set, flow cytometry, LFA-1/ICAM-1 modulator project, pilot screen (AID 2523;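 active = response below a set limit, under 55% cells CD8-positive and vesicle-bound, and CD8 cells' 90th-percentile brightness under 279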;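 for vesicle binding response: mean PE anti-B7-1 fluorescence of CD8+ cells relative to row control; 100% = QL9-loaded vesicles with DMSO vehicle in the same plate row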); details: 2C mouse CD8+ T cells, at 7 µM, stronger effect = lower value; double positive events: measured here: CD8+/vesicle+ event percentage
[7] = target: Integrin beta-1 (Homo sapiens) + Integrin alpha-4 (Homo sapiens) (UniProt P13612+P05556); assay: alpha4beta1 integrin LIBS antibody binding reduction – U937 cells, HUTS-21 mAb, flow cytometry, validation set, VLA-4 allosteric modulator project, pilot screen (AID 2674;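 active = inhibition above 50%, about 3 SD of the validation set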;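 note: antibody binding induced by the VLA-4 ligand LDV present at three times its Kd; 0% = LDV ligand with antibody and no compound and 100% = antibody without LDV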); details: HUTS-21 LIBS mAb binding, at 6.7 µM, stronger effect = higher value, binding induced by LDV ligand
[8] = calorie-restriction mimetic ROS inhibitors, yeast – validation compound set, pilot screen (AID 2706;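 active = superoxide response below 65% of plate, a cut near 3 SD across the whole screen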;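 note: yeast exposed to compound for one week at 30 degrees C before staining; 100% = mean of all compound wells on the same plate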); details: S. cerevisiae aging, superoxide DHE fluorescence; at 10 µM; stronger effect = lower value
[9] = target: Beta-adrenergic receptor kinase 1 (Homo sapiens) (UniProt P25098); assay: GRK2 binders displacing RNA aptamer, biochemical, validation, human GRK2, bead flow cytometry (AID 488806;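 active = aptamer binding inhibition above 30%, about 3 SD of noise from non-fluorescent compounds; inactive = inhibition at or below 30%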); details: bead-bound GRK2, FAM-aptamer displacement, at 10 µM, stronger effect = higher value
[10] = target: Beta-2 adrenergic receptor (Homo sapiens) (UniProt P07550); assay: agonist-induced loss of surface beta2AR – cell-based, FAP fluorogen, flow cytometry, validation set, pilot screen (AID 504459;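 active = percent response above 42, roughly 3 SD of non-fluorescent test compounds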;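 note: agonist-driven loss of surface beta2AR via internalization measured by FAP dye flow cytometry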); details: Am2.2-beta2AR cells, at 10 µM, stronger effect = higher value
[11] = target: AP-2 complex subunit beta (Homo sapiens) (UniProt P63010); assay: beta-arrestin/AP2 interaction blockers – biochemical, validation set, GST-AP2 beads, flow cytometry, pilot screen (AID 504541;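 active = inhibition above 54%, about 3 SD of non-fluorescent compounds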;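 note: AP2 carries R879A mutation and is captured from E. coli lysate; bead-bound FITC arrestin peptide fluorescence measuring arrestin peptide binding to AP2; 0% = DMSO wells and 100% = excess unlabeled arrestin peptide control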); details: FITC arrestin peptide, at 10 µM, stronger effect = higher value, AP2 beta2 appendage fragment, R879A mutant
[12] = cytosolic pH regulators acting via V-ATPase – S. cerevisiae, pHLuorin, HTS validation (AID 504600; in the data active = response above about 15%;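 note: plate controls were DMSO for no effect and reference compound for full effect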); details: V-ATPase proton transport, at 10 µM, stronger effect = higher value
[13] = tested on: anti-desmoglein-3 scFv antibody binding to human DSG3; assay: blockers of pathogenic pemphigus antibody–desmoglein-3 binding – biochemical, validation compound set, bead-based, flow cytometry, pilot screen (AID 588368;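 active = binding below the plate cutoff, the plate median minus 3 SD, with a reading above zero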;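 note: signal is the median channel fluorescence of bead-bound GFP antibody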); details: Protein G beads, DSG3-Fc, scFv-GFP binding, at 10 µM, stronger effect = lower value
[14] = Nile Red efflux blockade in pump-expressing yeast – validation compound set, multiplex, phenotypic, pilot screen (AID 588506;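 active = efflux inhibition above 0.42, the validation set average plus 4 SD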;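 note: Nile Red retained in cells so higher fluorescence means more efflux inhibition; 0 = negative control wells and 1 = enniatin B 25 µM full block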); details: S. cerevisiae pump-expressing triplex, Nile Red efflux flow cytometry; at 10 µM; stronger effect = higher value; the pumps come from Candida albicans
[15] = target: ATP-binding cassette sub-family B member 6 (Homo sapiens) (UniProt Q9NP58); assay: blockers of ABCB6-driven porphyrin uptake – K562-ABCB6 cells, flow cytometry, validation set, pilot screen (AID 588550;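 active = inhibition above the screen-wide mean plus 3 SD, about 51%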;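 note: 0% = DMSO wells and 100% = benzethonium chloride 70 µM positive control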); details: K562-ABCB6 porphyrin accumulation, 1 h, at 10 µM, stronger effect = higher value
[16] = AML differentiation inducers, ER-HoxA9 marrow cells – cell-based, GFP/MAC1 double positive, flow cytometry, validation set, primary screen (AID 588685;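 active = differentiation response of at least 50%, scaled between solvent and reference control, from cells with both markers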;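 note: compound exposure lasts four days before antibody staining and flow analysis; 0% = DMSO wells and 100% = 5 µM fulvestrant positive control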); details: stronger effect = higher value, normalized: vehicle 0, fulvestrant 100

Integrin beta-1 (Homo sapiens) + Integrin alpha-4 (Homo sapiens), sequence (P05556 whole entry, looked up): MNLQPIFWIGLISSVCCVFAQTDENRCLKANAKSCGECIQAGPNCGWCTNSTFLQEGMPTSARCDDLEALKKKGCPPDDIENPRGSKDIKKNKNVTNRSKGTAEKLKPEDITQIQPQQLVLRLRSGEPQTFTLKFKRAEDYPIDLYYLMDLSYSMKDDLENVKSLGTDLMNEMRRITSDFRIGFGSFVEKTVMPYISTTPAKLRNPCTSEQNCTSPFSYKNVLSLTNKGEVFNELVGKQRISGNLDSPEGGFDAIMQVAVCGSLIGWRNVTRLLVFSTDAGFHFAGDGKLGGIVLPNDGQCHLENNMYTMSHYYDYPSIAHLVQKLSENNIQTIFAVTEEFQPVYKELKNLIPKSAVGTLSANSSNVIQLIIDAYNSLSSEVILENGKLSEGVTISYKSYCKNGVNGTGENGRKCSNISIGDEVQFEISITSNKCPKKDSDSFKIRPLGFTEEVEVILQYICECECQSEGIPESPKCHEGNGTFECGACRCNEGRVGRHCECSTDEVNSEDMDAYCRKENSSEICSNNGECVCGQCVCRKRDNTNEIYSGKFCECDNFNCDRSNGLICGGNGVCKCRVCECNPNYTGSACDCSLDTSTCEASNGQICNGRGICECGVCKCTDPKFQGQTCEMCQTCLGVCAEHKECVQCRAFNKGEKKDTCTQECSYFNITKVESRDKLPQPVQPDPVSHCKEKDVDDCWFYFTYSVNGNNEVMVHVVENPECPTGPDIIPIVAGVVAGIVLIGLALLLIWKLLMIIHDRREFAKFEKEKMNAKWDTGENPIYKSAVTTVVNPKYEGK
Integrin beta-1 (Homo sapiens) + Integrin alpha-4 (Homo sapiens), sequence (P13612 whole entry, looked up): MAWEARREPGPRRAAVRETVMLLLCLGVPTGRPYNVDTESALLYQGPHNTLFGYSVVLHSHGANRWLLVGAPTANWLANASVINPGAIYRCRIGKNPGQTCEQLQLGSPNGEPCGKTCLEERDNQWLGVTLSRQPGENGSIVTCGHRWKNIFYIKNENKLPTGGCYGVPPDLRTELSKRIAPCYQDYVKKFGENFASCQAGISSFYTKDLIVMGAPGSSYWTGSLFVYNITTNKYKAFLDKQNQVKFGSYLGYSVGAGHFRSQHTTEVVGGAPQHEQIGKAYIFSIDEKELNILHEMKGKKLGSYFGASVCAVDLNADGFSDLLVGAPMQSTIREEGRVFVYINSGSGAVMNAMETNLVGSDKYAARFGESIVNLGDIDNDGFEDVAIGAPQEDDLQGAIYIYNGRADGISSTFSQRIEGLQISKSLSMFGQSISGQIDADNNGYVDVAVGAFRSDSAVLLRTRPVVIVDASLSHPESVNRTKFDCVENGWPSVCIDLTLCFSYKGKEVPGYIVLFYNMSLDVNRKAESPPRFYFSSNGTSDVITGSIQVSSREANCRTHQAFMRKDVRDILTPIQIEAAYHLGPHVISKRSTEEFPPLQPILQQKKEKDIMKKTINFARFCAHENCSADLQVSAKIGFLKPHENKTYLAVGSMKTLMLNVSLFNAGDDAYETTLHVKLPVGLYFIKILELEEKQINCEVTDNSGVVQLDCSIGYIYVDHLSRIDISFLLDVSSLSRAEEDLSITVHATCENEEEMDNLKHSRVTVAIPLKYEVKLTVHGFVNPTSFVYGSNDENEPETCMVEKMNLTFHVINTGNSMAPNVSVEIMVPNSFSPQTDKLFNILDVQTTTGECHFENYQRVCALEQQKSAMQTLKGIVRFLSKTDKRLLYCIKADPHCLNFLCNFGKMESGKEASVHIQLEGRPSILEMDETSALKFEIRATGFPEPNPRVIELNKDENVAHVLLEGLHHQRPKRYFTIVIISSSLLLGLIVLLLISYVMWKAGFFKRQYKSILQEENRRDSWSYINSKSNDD
ATP-binding cassette sub-family B member 6 (Homo sapiens), sequence (Q9NP58 whole entry, looked up): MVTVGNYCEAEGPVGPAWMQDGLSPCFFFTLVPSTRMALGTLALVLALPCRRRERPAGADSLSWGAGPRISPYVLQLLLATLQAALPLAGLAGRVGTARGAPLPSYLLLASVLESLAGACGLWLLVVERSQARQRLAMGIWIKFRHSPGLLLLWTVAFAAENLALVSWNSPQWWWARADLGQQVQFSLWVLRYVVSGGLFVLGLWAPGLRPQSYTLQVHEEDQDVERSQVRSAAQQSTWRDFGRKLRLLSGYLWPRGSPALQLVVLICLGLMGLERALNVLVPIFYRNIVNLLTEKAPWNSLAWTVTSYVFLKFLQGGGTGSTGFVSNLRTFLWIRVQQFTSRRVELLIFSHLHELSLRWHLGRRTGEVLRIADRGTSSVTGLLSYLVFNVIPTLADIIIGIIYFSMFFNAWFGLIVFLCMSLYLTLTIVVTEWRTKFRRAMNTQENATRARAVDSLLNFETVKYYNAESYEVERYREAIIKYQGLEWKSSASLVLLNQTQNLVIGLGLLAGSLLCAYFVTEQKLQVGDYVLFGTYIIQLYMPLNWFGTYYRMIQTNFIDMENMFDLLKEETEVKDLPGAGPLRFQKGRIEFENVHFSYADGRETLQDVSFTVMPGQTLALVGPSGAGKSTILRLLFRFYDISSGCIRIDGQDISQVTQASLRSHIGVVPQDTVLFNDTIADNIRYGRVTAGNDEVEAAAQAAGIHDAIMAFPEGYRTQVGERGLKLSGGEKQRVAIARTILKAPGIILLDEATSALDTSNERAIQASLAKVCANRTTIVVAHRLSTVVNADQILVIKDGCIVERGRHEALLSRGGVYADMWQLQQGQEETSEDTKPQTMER
Beta-2 adrenergic receptor (Homo sapiens), sequence (P07550 whole entry, looked up): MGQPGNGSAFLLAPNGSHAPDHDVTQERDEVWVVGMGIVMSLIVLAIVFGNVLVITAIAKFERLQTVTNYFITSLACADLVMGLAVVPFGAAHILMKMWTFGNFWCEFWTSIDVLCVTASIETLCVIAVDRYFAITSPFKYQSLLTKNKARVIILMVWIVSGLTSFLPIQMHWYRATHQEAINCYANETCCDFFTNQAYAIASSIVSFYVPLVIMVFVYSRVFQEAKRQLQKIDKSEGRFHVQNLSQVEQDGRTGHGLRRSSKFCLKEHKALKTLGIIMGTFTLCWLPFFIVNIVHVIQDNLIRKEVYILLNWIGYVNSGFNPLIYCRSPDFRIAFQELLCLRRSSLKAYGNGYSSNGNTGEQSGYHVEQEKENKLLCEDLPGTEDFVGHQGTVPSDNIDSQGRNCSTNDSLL
Beta-adrenergic receptor kinase 1 (Homo sapiens), sequence (P25098 whole entry, looked up): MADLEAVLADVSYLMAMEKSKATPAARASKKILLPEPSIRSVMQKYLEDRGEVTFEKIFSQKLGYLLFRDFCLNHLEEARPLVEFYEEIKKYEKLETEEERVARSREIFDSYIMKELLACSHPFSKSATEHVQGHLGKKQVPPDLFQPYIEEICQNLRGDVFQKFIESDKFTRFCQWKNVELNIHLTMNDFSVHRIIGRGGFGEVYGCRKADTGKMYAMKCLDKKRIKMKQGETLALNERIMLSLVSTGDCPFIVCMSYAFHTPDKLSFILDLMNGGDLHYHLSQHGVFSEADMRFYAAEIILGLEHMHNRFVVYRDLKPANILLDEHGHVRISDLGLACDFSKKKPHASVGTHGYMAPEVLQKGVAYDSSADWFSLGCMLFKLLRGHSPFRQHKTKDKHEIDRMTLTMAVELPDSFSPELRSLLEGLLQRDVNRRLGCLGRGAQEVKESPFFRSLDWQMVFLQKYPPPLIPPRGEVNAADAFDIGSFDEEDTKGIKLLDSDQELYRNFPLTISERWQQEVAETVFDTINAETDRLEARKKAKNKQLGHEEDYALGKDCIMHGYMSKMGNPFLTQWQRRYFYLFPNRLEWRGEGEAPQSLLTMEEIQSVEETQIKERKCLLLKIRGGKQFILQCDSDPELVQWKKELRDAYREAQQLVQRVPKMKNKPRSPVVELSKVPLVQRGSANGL
AP-2 complex subunit beta (Homo sapiens), sequence (P63010 whole entry, looked up, the tested form may be a part, one chain of several): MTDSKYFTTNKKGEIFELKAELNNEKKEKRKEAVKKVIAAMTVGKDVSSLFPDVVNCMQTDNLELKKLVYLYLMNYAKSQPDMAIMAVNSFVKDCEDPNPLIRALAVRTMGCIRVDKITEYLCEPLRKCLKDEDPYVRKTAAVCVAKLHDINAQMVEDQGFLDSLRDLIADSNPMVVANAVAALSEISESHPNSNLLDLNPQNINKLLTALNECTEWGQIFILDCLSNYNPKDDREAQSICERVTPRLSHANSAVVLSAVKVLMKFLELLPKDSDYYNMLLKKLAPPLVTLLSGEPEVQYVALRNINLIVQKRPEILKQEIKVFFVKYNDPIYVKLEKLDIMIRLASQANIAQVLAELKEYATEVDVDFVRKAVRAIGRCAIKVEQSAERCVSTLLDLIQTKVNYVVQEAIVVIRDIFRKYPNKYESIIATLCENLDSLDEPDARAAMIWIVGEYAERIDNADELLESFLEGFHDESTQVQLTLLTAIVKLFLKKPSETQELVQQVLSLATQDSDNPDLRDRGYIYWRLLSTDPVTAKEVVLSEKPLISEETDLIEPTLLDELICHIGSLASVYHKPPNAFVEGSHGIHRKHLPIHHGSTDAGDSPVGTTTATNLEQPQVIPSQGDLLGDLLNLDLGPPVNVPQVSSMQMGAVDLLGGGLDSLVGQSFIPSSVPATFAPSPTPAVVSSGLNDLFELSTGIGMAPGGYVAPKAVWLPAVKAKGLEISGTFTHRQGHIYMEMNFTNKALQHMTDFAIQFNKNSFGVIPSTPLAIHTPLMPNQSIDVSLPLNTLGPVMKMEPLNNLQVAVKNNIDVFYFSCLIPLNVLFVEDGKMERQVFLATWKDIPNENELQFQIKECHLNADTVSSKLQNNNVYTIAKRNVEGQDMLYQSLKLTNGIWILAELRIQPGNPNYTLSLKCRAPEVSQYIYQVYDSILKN

SMILES | percent of DMSO control GFP [1] | GFP response vs DMSO [2] | percent response of DMSO control [3] | GFP response vs DMSO [4] | GFP response, % of DMSO [5] | double positive events [6] [%] | vesicle binding response [6] | inhibition [7] | superoxide response (% of plate) [8] | aptamer binding inhibition [9] | response [10] | inhibition [11] | response [12] | binding (% of control) [13] | efflux inhibition (fraction of control) [14] | inhibition [15] | differentiation response [16]
c1ccc(CNc2ncnc3nc[nH]c23)cc1 | 103% (inactive) | 104% (inactive) | 90.8% (inactive) | 90.1% (inactive) | 97.8% (inactive) | 63.6 | 581% (inactive) | 9.92% (inactive) | 93.5% (inactive) | 6% (inactive) | 1.86% (inactive) | -1.71% (inactive) | -1.37% (inactive) | 94.8% (inactive) | 0.11 (inactive) | 3% (inactive) | 7.09% (inactive)
Cc1ccc2c(c1)c1c3n2CCCN(Cc2ccccc2)C3CCC1 (centres undefined) | 100% (inactive) | 104% (inactive) | 105% (inactive) | 103% (inactive) | 92.5% (inactive) | 77.6 | 490% (inactive) | -27.7% (inactive) | 81.8% (inactive) | 0% (inactive) | 14.8% (inactive) | -2.35% (inactive) | -2.93% (inactive) | 102% (inactive) | 0.33 (inactive) | 6% (inactive) | 8.8% (inactive)
CC(=O)N1CCn2c3c(c4cc(C)ccc42)CCCC31 (centres undefined) | 99.7% (inactive) | 102% (inactive) | 98.3% (inactive) | 123% (inactive) | 111% (inactive) | 62 | 208% (inactive) | 0.59% (inactive) | 122% (inactive) | 0% (inactive) | 14.2% (inactive) | 61.1% (active) | 4.65% (inactive) | 110% (inactive) | 0.38 (inactive) | -1% (inactive) | -4% (inactive)
Cc1nc(NCc2ccco2)c(C#N)c2c1COC(C)(C)C2 | 102% (inactive) | 98.7% (inactive) | 96.5% (inactive) | 102% (inactive) | 92.4% (inactive) | 57.7 | 99.2% (inactive) | -9.13% (inactive) | 123% (inactive) | 4% (inactive) | 7.11% (inactive) | -2% (inactive) | 12% (inactive) | 98.8% (inactive) | -0.31 (inactive) | 15% (inactive) | -1.65% (inactive)
CCCCN1C[C@H](O)[C@@H](O)[C@H](O)[C@H]1CO | 102% (inactive) | 99.6% (inactive) | 95.7% (inactive) | 103% (inactive) | 113% (inactive) | 64.9 | 203% (inactive) | 13.4% (inactive) | 104% (inactive) | 5% (inactive) | -17% (inactive) | -12.1% (inactive) | 5.64% (inactive) | 104% (inactive) | -0.04 (inactive) | 0% (inactive) | 0.92% (inactive)
OCCC1CN(Cc2nc(-c3ccccc3)cs2)CCN1Cc1ccc(F)cc1 (centres undefined) | 106% (inactive) | 98.7% (inactive) | 115% (inactive) | 100% (inactive) | 104% (inactive) | 68.6 | 312% (inactive) | -6.45% (inactive) | 103% (inactive) | 0% (inactive) | 2.61% (inactive) | -6.97% (inactive) | -2.6% (inactive) | 100% (inactive) | 0.31 (inactive) | 9% (inactive) | -6.03% (inactive)
Cc1ccc(S(=O)(=O)N2CCC(C(=O)N[C@@H](C)C(=O)NC3CCS(=O)(=O)C3)CC2)cc1 (some centres undefined) | 101% (inactive) | 96.6% (inactive) | 106% (inactive) | 89.3% (inactive) | 96.3% (inactive) | 57.7 | 144% (inactive) | 12.3% (inactive) | 103% (inactive) | 4% (inactive) | -1.25% (inactive) | -5.24% (inactive) | 22.5% (active) | 103% (inactive) | 0.1 (inactive) | 13% (inactive) | -13.3% (inactive)
CC(C)(S)[C@@H](N)C(=O)O | 97.8% (inactive) | 109% (inactive) | 87.2% (inactive) | 101% (inactive) | 98.9% (inactive) | 62.5 | 177% (inactive) | 0.94% (inactive) | 85% (inactive) | 6% (inactive) | 1.94% (inactive) | -6.4% (inactive) | 0.19% (inactive) | 98.2% (inactive) | 0.08 (inactive) | 5% (inactive) | 7.2% (inactive)
O=C1[C@@H]2[C@H](Cc3ccc(O)cc3)N[C@]3(C(=O)Nc4ccccc43)[C@@H]2C(=O)N1c1ccc(F)cc1 | 106% (inactive) | 103% (inactive) | 100% (inactive) | 90.1% (inactive) | 91.9% (inactive) | 61.1 | 1070% (inactive) | 14.1% (inactive) | 90% (inactive) | 2% (inactive) | -3.4% (inactive) | 3.35% (inactive) | -0.08% (inactive) | 92.2% (inactive) | 0.3 (inactive) | 0% (inactive) | 6.11% (inactive)
CCOc1ccc(N2C(=O)CC(NCCNc3ccc([N+](=O)[O-])cn3)C2=O)cc1 (centres undefined) | 103% (inactive) | 95.6% (inactive) | 106% (inactive) | 98% (inactive) | 93% (inactive) | 53.2 | 145% (inactive) | 15% (inactive) | 94.4% (inactive) | 0% (inactive) | 1.65% (inactive) | -8.05% (inactive) | 4.15% (inactive) | 98.8% (inactive) | 0.06 (inactive) | 8% (inactive) | -4.57% (inactive)
O=C(CN1C(=O)c2ccccc2S1(=O)=O)Nc1ccccc1 | 95.5% (inactive) | 126% (inactive) | 112% (inactive) | 84.2% (inactive) | 92.8% (inactive) | 67.7 | 180% (inactive) | -72.1% (inactive) | 98.5% (inactive) | 0% (inactive) | -2.34% (inactive) | 7.49% (inactive) | -1.17% (inactive) | 99% (inactive) | -0.31 (inactive) | 5% (inactive) | 10.6% (inactive)
CC(C)[C@H](NC(=O)[C@@H]1CSCN1C(=O)OC(C)(C)C)C(=O)NCC1CCC(C(=O)O)CC1 (some centres undefined) | 99.7% (inactive) | 97.4% (inactive) | 104% (inactive) | 84.6% (inactive) | 96.3% (inactive) | 64.5 | 283% (inactive) | -4.52% (inactive) | 82.1% (inactive) | 4% (inactive) | -5.23% (inactive) | -2.51% (inactive) | 3.84% (inactive) | 98.9% (inactive) | 0.01 (inactive) | 109% (active) | 0.8% (inactive)
COc1c2c(nc3occc13)C(CC=C(C)C)(OC)C(O)CC2 (centres undefined) | 89.1% (inactive) | 131% (inactive) | 110% (inactive) | 95.7% (inactive) | 98.2% (inactive) | 63.2 | 144% (inactive) | -4.21% (inactive) | 95.4% (inactive) | 6% (inactive) | 3.58% (inactive) | -9.37% (inactive) | -1.04% (inactive) | 103% (inactive) | 0.01 (inactive) | 11% (inactive) | 3.28% (inactive)
CCOC(=O)c1c(C)oc2c1C(=O)c1ccccc1C2=O | 111% (inactive) | 102% (inactive) | 107% (inactive) | 104% (inactive) | 99.9% (inactive) | 59.4 | 316% (inactive) | -16.1% (inactive) | 126% (inactive) | 5% (inactive) | 3.7% (inactive) | 0.55% (inactive) | 0.26% (inactive) | 96.7% (inactive) | -0.22 (inactive) | -26% (inactive) | -0.36% (inactive)
Cc1ccc(C2CC(=O)C(C=NCCN3CCN(C(=S)Nc4ccccc4)CC3)=C(O)C2)cc1 (centres undefined) | 103% (inactive) | 104% (inactive) | 91.2% (inactive) | 110% (inactive) | 107% (inactive) | 60.8 | 417% (inactive) | -0.27% (inactive) | 104% (inactive) | 5% (inactive) | -26.2% (inactive) | -7.49% (inactive) | -3.06% (inactive) | 101% (inactive) | 0.5 (active) | 3% (inactive) | -10.9% (inactive)
CCN1C(=O)C(CC(=O)Nc2ccc(OC)cc2)N(CCc2ccc(F)cc2)C1=S (centres undefined) | 96.9% (inactive) | 98.5% (inactive) | 93.9% (inactive) | 124% (inactive) | 96.2% (inactive) | 60.7 | 292% (inactive) | -3.16% (inactive) | 102% (inactive) | 2% (inactive) | 5.66% (inactive) | 50.8% (inactive) | -3.51% (inactive) | 102% (inactive) | 0.19 (inactive) | 3% (inactive) | 8.8% (inactive)
COc1cc(C=NCC2OCCc3ccccc32)cc(OC)c1 (centres undefined) | 99% (inactive) | 105% (inactive) | 95.8% (inactive) | 117% (inactive) | 100% (inactive) | 57.8 | 136% (inactive) | -1.79% (inactive) | 101% (inactive) | 4% (inactive) | 4.4% (inactive) | 17.8% (inactive) | 1.44% (inactive) | 103% (inactive) | -0.46 (inactive) | -47% (inactive) | -7.2% (inactive)
